# Compound activity: PubChem BioAssay, several laboratories
# TWEAK Fn14 block = inhibitors of TWEAK-Fn14 interaction signaling; TWEAK-stimulated Fn14 reporter cells, luciferase luminescence, 8 h; hit rate 2% among 360,000; inhibition, % at 10 µM; AID 1159606; in the data active means inhibition above about 50%
# EWS-Fli inh = blocks EWS/Fli oncoprotein-driven transcription; A673 NR0B1-luciferase reporter, viability-normalised; inhibition, % at 12.6 µM; hit rate 0.67% among 350,000;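 active means mean inhibition of at least 50% after viability correction, with every replicate also passing that limit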;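 further: firefly luciferase signal divided by Alamar Blue viability fluorescence both relative to DMSO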
# CF NFkB block = blocks PAF-induced NF-kB reporter in cystic fibrosis cells | KKLEB NF-kB-GFP reporter, GFP fluorescence overnight | inhibition, % at 5 µM | hit rate 0.86% among 360,000;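 active means at least 50% inhibition at 5 µM, scaled per plate between neutral and stimulator controls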;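 further: PAF is a Pseudomonas aeruginosa culture filtrate used as stimulus; plate controls were PAF-stimulated DMSO wells for no effect and unstimulated DMSO wells for full effect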
# LGR2 inh = inhibitors of bursicon-induced Drosophila LGR2 receptor cAMP signaling; hit rate 0.35% among 380,000; inhibition, % at 9.99 µM; HEK293 LGR2, CRE-luciferase, bursicon-stimulated, 4 h;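 active means drop in luminescence signal, shown as inhibition above about 50% in the replicate tests, limit read from the data, passing the limit was not always enough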;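 further: agonist challenge used bursicon conditioned medium at about half maximal strength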
# TROY NFkB inh = TROY signaling inhibition; Q293 LMP1-TROYcd NF-kB luciferase reporter, 4 h; inhibition, % at 10 µM; hit rate 0.98% among 360,000;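 active means compounds whose plate-normalised and pattern-corrected inhibition of the luciferase reporter signal at the single screening dose is 50% or more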
# KKLEB tox = reduces viability of KKLEB cystic fibrosis airway cells | KKLEB CF airway cells viability, ATPlite luminescence, overnight; hits give low values; cells stimulated with P. aeruginosa culture filtrate | hit rate 0.36% among 360,000 | activity change (cytotoxicity), % at 5 µM | AID 602141;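 active means corrected activity change at or below -50% at 5 µM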
# * = called active by the depositor; u = inconclusive; x = no result shown. Only some compounds are listed: those with a hit (about 2.6% of all), similar ones and a draw of the others.
SMILES,TWEAK Fn14 block,EWS-Fli inh,CF NFkB block,LGR2 inh,TROY NFkB inh,KKLEB tox
Cc1ccc(S(=O)(=O)N(C)C[C@@H]2Oc3cc(-c4cccc(F)c4)ccc3S(=O)(=O)N([C@H](C)CO)C[C@H]2C)cc1,x,17,x,12,x,x
Cc1ccc(C(O)(C(=O)NN(C(=O)c2ccccc2)c2ccccc2)c2ccc(C)cc2)cc1,34,15,-12,x,16,-6
C[C@H](CO)N1C[C@H](C)[C@@H](CN(C)S(=O)(=O)c2ccc(Cl)cc2)Oc2c(NC(=O)c3nc4ccccc4s3)cccc2C1=O,x,5,x,9,x,x
O=[N+]([O-])c1ccc2nc(-c3ccc(Cl)cc3)n(OCc3ccccc3)c2c1,35,x,-24,x,56*,0
CC(=O)c1c(C)[nH]c(C(=O)Nc2cccc3ccccc23)c1C,40,2,-6,13,46,-5
O=C(C[C@@H]1CC[C@H](NC(=O)C2CCOCC2)[C@H](CO)O1)Nc1ccc(-c2ccccc2)cc1,x,2,x,13,x,x
O=C(NCc1ccco1)/C(=C\C=C\c1ccccc1)NC(=O)c1ccccc1Br,7,-4,-1,-10,70*,-1
Cc1ccc(-c2nc(-c3ccccn3)no2)cc1[N+](=O)[O-],62*,37,-18,u,25,-2
COc1cccc(C(=O)NC(=S)Nn2cnnc2)c1OC,57*,6,-5,20,4,22
Cc1ccc(S(=O)(=O)Nc2ccc3c(c2)C(=O)N([C@@H](C)CO)C[C@@H](C)[C@@H](CN(C)Cc2ccc4c(c2)OCO4)OCCCC[C@H](C)O3)cc1,x,3,x,11,x,x
Cc1ccc(NC(=O)c2sc3ccccc3c2Cl)nc1,75*,50,8,-76,52*,-48
CC(C)(C)c1ccc(/C=C(\c2nc3ccccc3[nH]2)S(=O)(=O)c2ccccc2)cc1,95*,x,94*,x,46,-70*
COc1ccc(CC(=O)Nc2ccc(-c3nnc(-c4ccccc4)o3)cc2)cc1OC,-1,-48,-13,2,-29,-1
C[C@H](CO)N1C[C@H](C)[C@@H](CN(C)C(=O)c2ccccc2)OCCCC[C@H](C)Oc2ccc(NC(=O)CCC(F)(F)F)cc2C1=O,x,2,x,1,x,x
CC(=O)c1cccc(NC(=O)CSc2nc(N3CCCCC3)nc(N3CCCCC3)n2)c1,54*,-16,-17,x,57*,-2
O=c1[nH]c(=O)c2cc([N+](=O)[O-])cc([N+](=O)[O-])c2[nH]1,7,2,-29,46,68*,0
CCCCCCCn1c(=O)c(C(=O)OC)c(N)c2ccccc21,51*,18,8,11,39,-1
Cc1ccc(C(=O)Nc2nc3ccccc3s2)s1,69*,x,-40,x,10,-2
CNc1ncnc(Sc2nc(N)nc3nc[nH]c23)c1[N+](=O)[O-],27,64*,4,7,2,5
Cc1noc(C)c1NC(=O)N[C@@H]1CC[C@H](CCNC(=O)C2CCCC2)O[C@@H]1CO,x,2,x,7,x,x
O=C(NCC[C@H]1CC[C@H](NC(=O)C2CCC2)[C@H](CO)O1)Nc1ccc(Cl)cc1,x,-11,x,-18,x,x
Cc1cc(C(=O)COC(=O)c2nccnc2N)c(C)n1C,2,-33,13,35,4,0
CNC(=O)c1sc(N2N=C3/C(=C\c4ccccc4)CCCC3C2c2ccccc2)nc1C (stereo not given),84*,21,-23,-6,48,2
Cc1ccccc1C(=O)Nc1ccc(-c2nc3ccc(C(=O)c4ccccc4)cc3[nH]2)cc1,70*,x,-11,12,x,-2
O=C(O)c1cc(N/N=C/c2ccc3c(c2)OCO3)ccc1Cl,20,3,-10,x,-60,3
O=C(O)c1cccc(NC(=O)c2cn(-c3ccccc3)nc2-c2cc3ccccc3o2)c1,-2,-5,8,-18,-26,16
O=[N+]([O-])c1ccc(CS(=O)c2ccccc2)cc1 (stereo not given),10,-11,-1,x,0,5
CCn1c(C)cc(/C=C2/NC(=O)N(c3ccccc3)C2=O)c1C,74*,-78,-20,1,74*,10
